High-throughput results from PubChem BioAssay.
A selection: hits, their analogues and other compounds. The true share with any hit is near 6.3%.
Mdm2 MdmX PPI – disrupts the human Mdm2-MdmX interaction; O15151+Q00987; SaOS-2 split-luciferase Mdm2/MdmX complementation, luminescence; inhibition, % at 8 µM; 330,000 compounds, 3% hits;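 active = inhibition of at least 50% at 8 µM in the primary screen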
Target sequence (O15151 whole entry, looked up): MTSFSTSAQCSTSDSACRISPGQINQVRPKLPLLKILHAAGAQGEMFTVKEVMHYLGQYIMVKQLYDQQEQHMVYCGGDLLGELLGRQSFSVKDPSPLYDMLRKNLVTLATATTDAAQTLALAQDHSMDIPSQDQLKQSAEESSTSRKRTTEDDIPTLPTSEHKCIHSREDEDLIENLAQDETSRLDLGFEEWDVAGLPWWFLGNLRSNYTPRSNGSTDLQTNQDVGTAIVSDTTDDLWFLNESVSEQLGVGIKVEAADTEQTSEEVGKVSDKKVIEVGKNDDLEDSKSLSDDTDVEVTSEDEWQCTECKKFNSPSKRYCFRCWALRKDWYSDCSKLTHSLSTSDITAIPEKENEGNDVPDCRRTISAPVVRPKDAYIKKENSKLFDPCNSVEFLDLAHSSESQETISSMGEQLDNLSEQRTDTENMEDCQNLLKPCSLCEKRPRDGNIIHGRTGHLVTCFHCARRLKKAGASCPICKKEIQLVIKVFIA
Target sequence (Q00987 whole entry, looked up): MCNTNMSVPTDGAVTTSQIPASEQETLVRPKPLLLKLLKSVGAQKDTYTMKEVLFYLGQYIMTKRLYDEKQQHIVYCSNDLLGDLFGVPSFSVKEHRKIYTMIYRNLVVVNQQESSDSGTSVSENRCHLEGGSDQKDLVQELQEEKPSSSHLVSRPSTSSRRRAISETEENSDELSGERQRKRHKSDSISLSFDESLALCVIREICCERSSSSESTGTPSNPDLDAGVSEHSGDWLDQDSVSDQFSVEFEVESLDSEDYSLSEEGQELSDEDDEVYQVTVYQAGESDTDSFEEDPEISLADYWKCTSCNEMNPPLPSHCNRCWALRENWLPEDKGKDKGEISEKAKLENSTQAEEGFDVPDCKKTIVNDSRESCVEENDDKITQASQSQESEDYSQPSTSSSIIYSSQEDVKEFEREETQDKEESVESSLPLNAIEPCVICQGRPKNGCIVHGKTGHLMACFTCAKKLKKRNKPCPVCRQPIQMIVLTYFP
MPTP inh – permeability transition pore inhibition | 360,000 compounds, 1.4% hits | isolated mouse mitochondria, Ca2+ swelling absorbance, 30 min | inhibition, % at 10 µM;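 active = inhibition of 50% or more, scaled per plate between neutral and stimulator controls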;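 note: 0% = DMSO wells given calcium and 100% = 1 mM EGTA wells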
TIM10 inh – TIM10 yeast growth inhibition. inhibition, % at 10 µM. S. cerevisiae TIM10 strain growth, BacTiter-Glo luminescence, 24 h. 330,000 compounds, 1.4% hits;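 active = inhibition of 40% or more at the single tested concentration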;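 note: wild-type TIM10 isogenic control strain grown at permissive 25 °C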
tim23-1 inh – growth inhibitors of tim23-1 mutant yeast; S. cerevisiae tim23-1 growth, BacTiter-Glo luminescence, 24 h; inhibition, % at 20 µM; 330,000 compounds, 1.3% hits;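 active = growth inhibition of the mutant yeast at or above 50%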;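 note: temperature-sensitive mutant grown at 25 °C; plate controls were DMSO-treated mutant yeast for no effect and medium wells lacking yeast for full effect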
tim10-1 inh – tim10-1 yeast growth inhibition. S. cerevisiae tim10-1 ts strain growth, BacTiter-Glo, 24 h. inhibition, % at 20 µM. 330,000 compounds, 2.2% hits;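 active = inhibition of at least 40%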;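 note: mutant grown at 25 °C; 0% = DMSO wells with yeast and 100% = wells holding no yeast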
tim23-1 conf – tim23-1 yeast growth inhibition, confirmed; inhibition, % at 20 µM; AID 463218; 4,400 compounds, 83% hits; shares compounds with tim23-1 inh; S. cerevisiae tim23-1 growth, BacTiter-Glo luminescence, 24 h;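 active = inhibition above about 39% in either of two replicate wells at 20 µM, limit read from the data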;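 note: temperature-sensitive tim23-1 mutant grown at 25 °C; 0% = DMSO wells with yeast and 100% = medium wells without yeast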
* = called active by the depositor.

Results for CCOc1cc(/C=C2/C(=O)ON=C2C)ccc1OCc1ccccc1 ?
Mdm2 MdmX PPI: 17; TIM10 inh: 21; tim23-1 inh: 33; tim10-1 inh: 30

What do the screens show for `COc1ccc(-c2nc3ccccn3c2CN2CCN(c3ccccc3F)CC2)cc1`?
Mdm2 MdmX PPI: -5; MPTP inh: 4; TIM10 inh: 28; tim23-1 inh: 55*; tim10-1 inh: 33; tim23-1 conf: 40*

Results for CN(C)S(=O)(=O)c1ccc(C(=O)OCn2nnc3ccccc3c2=O)cc1 ?
Mdm2 MdmX PPI: 13; MPTP inh: -1; TIM10 inh: -11; tim23-1 inh: 54*; tim10-1 inh: 5; tim23-1 conf: 32

Results for COCCNC(=O)C1CCCN(C(=O)c2nc(C)oc2C)CC1 (centres undefined) ?
MPTP inh: 0

What do the screens show for `Cc1c(C(=O)/C=C/c2ccccc2F)c2cc(O)ccc2n1C`?
MPTP inh: 2

Results for Nc1nonc1C(=O)N/N=C/c1cc(Br)ccc1O ?
Mdm2 MdmX PPI: 20; TIM10 inh: 14; tim23-1 inh: 52*; tim10-1 inh: -3; tim23-1 conf: 56*

Results for CC1(C)CC2CC(C)(CN2S(=O)(=O)c2ccc(F)cc2F)C1 (centres undefined) ?
Mdm2 MdmX PPI: 0; MPTP inh: 0; TIM10 inh: 30; tim23-1 inh: 52*; tim10-1 inh: 40; tim23-1 conf: 49*

What do the screens show for `CC1=C(C(=O)N(C)C)CC(CC(=O)NCCCCc2ccccc2)C(=O)N1Cc1ccccc1` (centres undefined)?
MPTP inh: 0

What do the screens show for `O=C(Nc1nnc(CC2=CCCCC2)s1)Nc1ccccc1F`?
Mdm2 MdmX PPI: 19; TIM10 inh: -13; tim23-1 inh: 17; tim10-1 inh: 12

How did COc1cc(C(C[N+](=O)[O-])c2c(C)cc3ccccn23)ccc1O (centres undefined) do in these assays?
Mdm2 MdmX PPI: -21; MPTP inh: 5; TIM10 inh: 26; tim23-1 inh: 32; tim10-1 inh: 27

What do the screens show for `O=[N+]([O-])c1ccc(S(=O)(=O)Nc2ccc(S(=O)(=O)N3CCCC3)cc2)cc1`?
Mdm2 MdmX PPI: 9; MPTP inh: -3; TIM10 inh: -6; tim23-1 inh: 19; tim10-1 inh: -14

Results for COc1ccc([C@@H]2CC(=O)[C@@H]3CN(S(=O)(=O)c4ccc(C)cc4)[C@H](c4cccc(Cl)c4)C[C@@H]3N2S(=O)(=O)c2ccccc2)cc1 ?
MPTP inh: 2

What do the screens show for `Cc1ccc(S(=O)(=O)NC(=O)C2(C)CCN2C(=O)c2cccc(F)c2)nc1` (centres undefined)?
MPTP inh: -2

How did Cc1ccc(NC(=O)/C=C/c2ccc([N+](=O)[O-])s2)c(C)c1 do in these assays?
MPTP inh: 4

How did COC(=O)c1ccsc1NC(=O)CSc1nnnn1Cc1ccccc1 do in these assays?
Mdm2 MdmX PPI: 29; MPTP inh: -2; TIM10 inh: 11; tim23-1 inh: 51*; tim10-1 inh: 35; tim23-1 conf: 38

Results for CCOC(=O)c1c(CN2CCCCC2)n(C)c2cc(Br)c(OC)cc12 ?
Mdm2 MdmX PPI: -27; MPTP inh: 50; TIM10 inh: -1; tim23-1 inh: -56; tim10-1 inh: 10

How did COc1ccc2oc(C(=O)CCC(=O)O)c(N)c2c1 do in these assays?
Mdm2 MdmX PPI: -19; MPTP inh: -1; TIM10 inh: -4; tim23-1 inh: 7; tim10-1 inh: -8

What do the screens show for `CNC(=O)/C(C#N)=C/c1cn(CC(=O)NCc2ccco2)c2ccccc12`?
Mdm2 MdmX PPI: 15; MPTP inh: 1; TIM10 inh: -8; tim23-1 inh: 24; tim10-1 inh: 10

How did Cc1ccc(-c2nc3n(n2)Cc2ccccc2-3)cc1 do in these assays?
Mdm2 MdmX PPI: -4; MPTP inh: 0; TIM10 inh: 20; tim23-1 inh: 54*; tim10-1 inh: 14; tim23-1 conf: 50*

What do the screens show for `Cc1ccc(-c2cc(-c3ccccc3)nc(N(C)N)n2)cc1`?
Mdm2 MdmX PPI: 25; MPTP inh: 2; TIM10 inh: 32; tim23-1 inh: 56*; tim10-1 inh: 35; tim23-1 conf: 53*

Results for CC1CC2(CC(CN(C3CCCCC3)C3CCCCC3)OC2=O)C(=O)O1 (centres undefined) ?
MPTP inh: 0

How did COC(=O)Cn1c2ccc(C)cc2c2nc3ccccc3nc21 do in these assays?
Mdm2 MdmX PPI: -2; MPTP inh: 0; TIM10 inh: 7; tim23-1 inh: -2; tim10-1 inh: -15

Results for Cc1ccc(/C=N/NC(=O)c2csc3c2CCCC3)cc1 ?
Mdm2 MdmX PPI: -7; MPTP inh: -1; TIM10 inh: 22; tim23-1 inh: 63*; tim10-1 inh: 35; tim23-1 conf: 59*

What do the screens show for `COc1cccc(C(O)c2nc(-c3cccc(C#N)c3)cs2)c1` (centres undefined)?
MPTP inh: 2

How did N#Cc1ccc(C(=O)N(Cc2ccccc2)c2ccccc2)cc1 do in these assays?
Mdm2 MdmX PPI: -17; MPTP inh: 0; TIM10 inh: 19; tim23-1 inh: 26; tim10-1 inh: 29

Results for O=C(Nc1ccccc1)C1Cc2c(-c3ccc4c(c3)OCO4)ccnc2O1 (centres undefined) ?
MPTP inh: -1

How did Cc1ccc(C(=O)C(C)OC(=O)c2cc3cc([N+](=O)[O-])ccc3oc2=O)cc1 (centres undefined) do in these assays?
Mdm2 MdmX PPI: -3; MPTP inh: 1; TIM10 inh: 2; tim23-1 inh: 72*; tim10-1 inh: -18; tim23-1 conf: 55*

What do the screens show for `N#Cc1c(-c2ccccc2)cc(-c2ccc(O)cc2)nc1N`?
Mdm2 MdmX PPI: 38; MPTP inh: 1; TIM10 inh: -5; tim23-1 inh: 54*; tim10-1 inh: 9; tim23-1 conf: 57*

What do the screens show for `CCOC(=O)C1CCN(S(=O)(=O)c2ccc3c(c2)CC(C)N3C(=O)C2CCC2)CC1` (centres undefined)?
Mdm2 MdmX PPI: 24; MPTP inh: 0; TIM10 inh: 38; tim23-1 inh: 51*; tim10-1 inh: 27; tim23-1 conf: 43*

Results for Cc1ccc2occ(/C=N/NC(=O)c3ccccc3Br)c(=O)c2c1 ?
Mdm2 MdmX PPI: 38; MPTP inh: 1; TIM10 inh: 23; tim23-1 inh: 63*; tim10-1 inh: 31; tim23-1 conf: 66*

What do the screens show for `CCCn1c(-c2cccs2)nc2nc3ccccc3nc21`?
Mdm2 MdmX PPI: -22; MPTP inh: 2; TIM10 inh: 28; tim23-1 inh: 54*; tim10-1 inh: 39; tim23-1 conf: 40*

How did CCOC(=O)c1cn(-c2ccccc2)nc1-c1ccncc1 do in these assays?
Mdm2 MdmX PPI: -4; MPTP inh: 0; TIM10 inh: 35; tim23-1 inh: 51*; tim10-1 inh: 38; tim23-1 conf: 46*
